Experimental data: PubChem BioAssay (EPA / NIEHS)
Where “and” joins values, the source holds several entries; their conditions need not be identical. Identical values can stand only once. Records with an inconclusive call do not appear. Calls of active or inactive are those of the source. How the source made its calls, unless noted: active means hit-call score of the fitted dose curve at least 0.9, where 1 is the maximum; inconclusive means response in the unintended direction; inactive means score below 0.9.

Legend:
[1] = biological target: human Serotonin Transporter (SERT), SLC6A4 (gene 6532) (UniProt P31645); assay: NVS_TR_hSERT: NovaScreen (NVS) Transporter Assay for human Serotonin Transporter (SERT) (AID 2283372)
Summary of the method: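 Radioligand binding to native SERT in human platelet membranes, read by filter-based scintillation counting 1 h after dosing. Primary screen in duplicate at 25 uM; actives followed up in concentration series; loss of signal versus DMSO baseline.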

[2] = tested on: rat Norepinephrine Transporter (NET), gene 83511; assay: NVS_TR_rNET: NovaScreen (NVS) Transporter Assay for rat Norepinephrine Transporter (NET) (AID 2283373)
Summary of the method: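 Rat forebrain membranes; radioligand binding measured by filter-based scintillation counting 1 hour after dosing. Loss of specific binding versus DMSO baseline scored; primary screen in duplicate at 25 uM, actives followed up in concentration series.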

[3] = biological target: rat Serotonin Transporter (SERT), Slc6a4 (gene 25553) (UniProt P31652); assay: NVS_TR_rSERT: NovaScreen (NVS) Transporter Assay for rat Serotonin Transporter (SERT) (AID 2283375)
Chain of rat Serotonin Transporter (SERT), Slc6a4 (gene 25553) (P31652 whole entry, looked up): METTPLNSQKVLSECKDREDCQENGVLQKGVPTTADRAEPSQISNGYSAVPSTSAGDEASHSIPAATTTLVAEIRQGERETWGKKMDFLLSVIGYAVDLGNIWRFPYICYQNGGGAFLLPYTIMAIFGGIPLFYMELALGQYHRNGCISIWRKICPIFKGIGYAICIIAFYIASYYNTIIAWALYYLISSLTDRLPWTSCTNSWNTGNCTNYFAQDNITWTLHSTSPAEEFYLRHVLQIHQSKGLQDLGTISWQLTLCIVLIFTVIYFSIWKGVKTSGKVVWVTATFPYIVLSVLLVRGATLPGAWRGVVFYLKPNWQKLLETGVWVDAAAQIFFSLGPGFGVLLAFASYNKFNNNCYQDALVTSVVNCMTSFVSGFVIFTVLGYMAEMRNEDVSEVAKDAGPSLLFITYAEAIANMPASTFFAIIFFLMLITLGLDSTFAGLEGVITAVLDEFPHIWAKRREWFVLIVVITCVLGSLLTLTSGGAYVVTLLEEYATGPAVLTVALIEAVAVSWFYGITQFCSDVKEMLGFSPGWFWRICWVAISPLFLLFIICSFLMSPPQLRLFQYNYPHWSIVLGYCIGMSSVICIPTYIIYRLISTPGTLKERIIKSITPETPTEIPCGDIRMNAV
Summary of the method: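 Filtration-based radiodetection quantified loss of specific radioligand binding in rat forebrain membranes after 1 hour of chemical exposure, relative to DMSO. Chemicals were first tested in duplicate at 25 uM.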

[4] = biological target: human Norepinephrine Transporter (NET), SLC6A2 (gene 6530) (UniProt P23975); assay: NVS_TR_hNET: NovaScreen (NVS) Transporter Assay for human Norepinephrine Transporter (NET) (AID 2283377);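 further: cell-free membrane protein extracted from CHO cells expressing human NET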
Chain of human Norepinephrine Transporter (NET), SLC6A2 (gene 6530) (P23975 whole entry, looked up): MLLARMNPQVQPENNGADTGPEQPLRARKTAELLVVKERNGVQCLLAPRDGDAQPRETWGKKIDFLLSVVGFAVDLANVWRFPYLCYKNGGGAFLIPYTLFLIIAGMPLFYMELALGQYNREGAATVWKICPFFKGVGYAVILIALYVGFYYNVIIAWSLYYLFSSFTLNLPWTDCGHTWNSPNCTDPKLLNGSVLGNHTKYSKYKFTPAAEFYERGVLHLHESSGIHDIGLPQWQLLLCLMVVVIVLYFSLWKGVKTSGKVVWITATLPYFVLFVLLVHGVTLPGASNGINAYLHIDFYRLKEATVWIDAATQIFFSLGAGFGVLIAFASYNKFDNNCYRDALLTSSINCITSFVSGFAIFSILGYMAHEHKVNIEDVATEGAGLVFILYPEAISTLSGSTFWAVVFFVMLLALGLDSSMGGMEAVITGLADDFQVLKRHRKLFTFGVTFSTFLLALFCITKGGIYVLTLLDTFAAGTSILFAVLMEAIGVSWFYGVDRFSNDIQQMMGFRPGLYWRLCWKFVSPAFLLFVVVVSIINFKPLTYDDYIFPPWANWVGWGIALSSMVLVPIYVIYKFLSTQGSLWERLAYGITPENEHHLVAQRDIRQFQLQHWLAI
Summary of the method: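 Radioligand binding to human NET in cell-free CHO-derived protein preparations, read by filter-based scintillation counting 1 hour after dosing. Loss of signal versus DMSO baseline indicated displacement; primary screening in duplicate at 25 uM, actives then titrated.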

[5] = biological target: Estrogen receptor (Homo sapiens) (UniProt P03372); assay: OT_ERa_GFPERaERE_0480: Odyssey Thera (OT) 8-hour HeLa Transcription Induction Assay for Estrogen Receptor (AID 2283381; active means hit-call score of the fitted dose curve at least 0.9, where 1 is the maximum; inactive means score below 0.9)
Chain of Estrogen receptor (Homo sapiens) (P03372 whole entry, looked up): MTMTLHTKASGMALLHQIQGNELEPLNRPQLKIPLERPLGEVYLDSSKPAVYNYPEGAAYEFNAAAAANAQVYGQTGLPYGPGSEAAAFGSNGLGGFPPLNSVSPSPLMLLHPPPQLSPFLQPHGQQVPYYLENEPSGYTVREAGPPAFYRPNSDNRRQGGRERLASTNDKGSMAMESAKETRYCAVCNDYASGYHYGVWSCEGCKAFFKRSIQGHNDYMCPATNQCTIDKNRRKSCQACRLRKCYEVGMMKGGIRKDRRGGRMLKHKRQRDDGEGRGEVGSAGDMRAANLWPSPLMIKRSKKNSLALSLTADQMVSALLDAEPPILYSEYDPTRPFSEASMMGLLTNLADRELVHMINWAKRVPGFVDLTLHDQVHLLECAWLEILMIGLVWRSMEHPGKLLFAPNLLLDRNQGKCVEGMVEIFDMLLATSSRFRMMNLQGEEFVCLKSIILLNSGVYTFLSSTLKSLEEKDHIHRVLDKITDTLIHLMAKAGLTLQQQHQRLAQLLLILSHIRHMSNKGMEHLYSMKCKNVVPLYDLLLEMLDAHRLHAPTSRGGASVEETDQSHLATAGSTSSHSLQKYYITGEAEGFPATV
Summary of the method: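 Fluorescent reporter signal, imaged by microscopy and scored with image-analysis algorithms, was taken 8 h after chemical dosing of HeLa cells; activity was fitted upward relative to DMSO.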

[6] = biological target: human Dopamine Transporter (DAT), SLC6A3 (gene 6531) (UniProt Q01959); assay: NVS_TR_hDAT: NovaScreen (NVS) Transporter Assay for human Dopamine Transporter (DAT) (AID 2283374);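 further: activity means loss of bound radioligand signal relative to DMSO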
Chain of human Dopamine Transporter (DAT), SLC6A3 (gene 6531) (Q01959 whole entry, looked up): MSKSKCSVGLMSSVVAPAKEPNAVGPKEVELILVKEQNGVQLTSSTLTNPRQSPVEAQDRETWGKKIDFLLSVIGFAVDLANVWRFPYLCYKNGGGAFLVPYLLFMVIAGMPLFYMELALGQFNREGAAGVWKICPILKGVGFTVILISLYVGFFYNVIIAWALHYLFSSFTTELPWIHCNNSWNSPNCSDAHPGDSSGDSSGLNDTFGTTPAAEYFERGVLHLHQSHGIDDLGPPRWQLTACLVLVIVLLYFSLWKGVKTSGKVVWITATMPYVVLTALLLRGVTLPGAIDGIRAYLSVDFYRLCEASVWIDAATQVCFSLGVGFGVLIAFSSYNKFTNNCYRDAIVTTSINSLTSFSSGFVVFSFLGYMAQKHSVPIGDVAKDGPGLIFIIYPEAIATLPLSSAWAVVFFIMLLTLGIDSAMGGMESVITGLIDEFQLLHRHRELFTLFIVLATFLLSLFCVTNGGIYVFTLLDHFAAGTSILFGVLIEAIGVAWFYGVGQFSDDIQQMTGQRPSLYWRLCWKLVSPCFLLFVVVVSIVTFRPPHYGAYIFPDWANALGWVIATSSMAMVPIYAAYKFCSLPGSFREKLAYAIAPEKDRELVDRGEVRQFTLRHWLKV
Summary of the method: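 Cell-free radioligand binding to extracted human DAT protein, read 1 h after dosing by filter-based scintillation counting. Loss of specific binding scored against DMSO baseline; primary screen in duplicate at 25 uM, actives then run in concentration series.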

[7] = biological target: mouse Estrogen Receptor alpha (Era), Esr1 (gene 13982) (UniProt P19785); assay: NVS_NR_mERa: NovaScreen (NVS) Nuclear Receptor Binding Assay for mouse Estrogen Receptor alpha (Era) (AID 2283378);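 further: hit means loss of bound radioligand signal relative to DMSO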
Chain of mouse Estrogen Receptor alpha (Era), Esr1 (gene 13982) (P19785 whole entry, looked up): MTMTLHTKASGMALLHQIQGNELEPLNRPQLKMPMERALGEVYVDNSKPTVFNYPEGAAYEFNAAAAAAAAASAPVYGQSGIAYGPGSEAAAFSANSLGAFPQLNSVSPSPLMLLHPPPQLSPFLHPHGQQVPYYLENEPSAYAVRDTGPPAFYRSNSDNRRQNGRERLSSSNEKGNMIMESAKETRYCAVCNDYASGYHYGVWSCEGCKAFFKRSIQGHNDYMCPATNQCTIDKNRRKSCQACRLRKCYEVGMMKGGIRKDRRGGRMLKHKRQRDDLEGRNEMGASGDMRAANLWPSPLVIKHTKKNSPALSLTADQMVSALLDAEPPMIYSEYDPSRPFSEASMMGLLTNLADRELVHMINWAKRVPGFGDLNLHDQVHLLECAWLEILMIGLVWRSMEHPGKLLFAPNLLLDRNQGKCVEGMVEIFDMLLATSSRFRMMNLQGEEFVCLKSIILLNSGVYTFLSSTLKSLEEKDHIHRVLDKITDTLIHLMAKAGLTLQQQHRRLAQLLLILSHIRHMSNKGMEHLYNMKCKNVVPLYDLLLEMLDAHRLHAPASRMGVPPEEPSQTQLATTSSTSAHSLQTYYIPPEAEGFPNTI
Summary of the method: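 Extracted mouse Era incubated with tritiated or iodinated radioligand plus test chemical, 18 h. Bound fraction separated on filters, counted by scintillation. DMSO = negative control/baseline; duplicate single-point at 25 uM, then concentration-response follow-up.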

[8] = biological target: Agonist Androgen Response Element (ARE), AR (gene 367) (UniProt P10275); assay: OT_AR_ARELUC_AG_1440: Odyssey Thera (OT) 24-hour CHO-K1 Luciferase Assay for Agonist Androgen Response Element (ARE) (AID 2283379)
Chain of Agonist Androgen Response Element (ARE), AR (gene 367) (P10275 whole entry, looked up): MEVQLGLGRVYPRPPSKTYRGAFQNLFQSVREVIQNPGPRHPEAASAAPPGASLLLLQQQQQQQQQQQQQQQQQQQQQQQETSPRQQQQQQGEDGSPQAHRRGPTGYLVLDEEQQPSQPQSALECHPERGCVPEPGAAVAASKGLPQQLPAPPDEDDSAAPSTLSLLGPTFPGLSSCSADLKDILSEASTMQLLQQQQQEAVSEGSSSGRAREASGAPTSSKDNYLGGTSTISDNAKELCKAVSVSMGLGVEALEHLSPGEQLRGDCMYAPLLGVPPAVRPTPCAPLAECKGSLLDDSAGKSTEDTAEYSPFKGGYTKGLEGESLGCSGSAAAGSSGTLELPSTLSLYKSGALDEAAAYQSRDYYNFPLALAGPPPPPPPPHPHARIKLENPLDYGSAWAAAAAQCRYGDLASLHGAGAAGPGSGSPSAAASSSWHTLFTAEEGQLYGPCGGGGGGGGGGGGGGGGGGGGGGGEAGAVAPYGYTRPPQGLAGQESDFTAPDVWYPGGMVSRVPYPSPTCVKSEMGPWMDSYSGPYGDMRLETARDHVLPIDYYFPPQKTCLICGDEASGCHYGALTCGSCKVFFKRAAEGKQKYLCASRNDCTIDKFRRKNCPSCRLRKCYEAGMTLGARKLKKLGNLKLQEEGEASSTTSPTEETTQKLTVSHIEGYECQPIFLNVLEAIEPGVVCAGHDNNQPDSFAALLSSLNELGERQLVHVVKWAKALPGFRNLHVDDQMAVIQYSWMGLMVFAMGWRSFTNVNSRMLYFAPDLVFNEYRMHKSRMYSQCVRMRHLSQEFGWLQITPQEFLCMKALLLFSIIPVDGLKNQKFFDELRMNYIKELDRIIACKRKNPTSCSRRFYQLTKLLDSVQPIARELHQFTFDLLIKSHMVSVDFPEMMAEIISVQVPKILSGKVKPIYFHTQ
Summary of the method: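 Seed CHO-K1 cells; dose compounds for 24 h; add D-luciferin plus ATP in PBS; read luminescence. Signal increase relative to vehicle defines agonist activity, with at least 3 replicate wells per sample.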

[9] = biological target: Peroxisome proliferator-activated receptor gamma (Homo sapiens) (UniProt P37231); assay: NVS_NR_hPPARg: NovaScreen (NVS) Nuclear Receptor Binding Assay for human Peroxisome Proliferator-activated Receptor gamma (PPARg) (AID 2283370)
Chain of Peroxisome proliferator-activated receptor gamma (Homo sapiens) (P37231 whole entry, looked up): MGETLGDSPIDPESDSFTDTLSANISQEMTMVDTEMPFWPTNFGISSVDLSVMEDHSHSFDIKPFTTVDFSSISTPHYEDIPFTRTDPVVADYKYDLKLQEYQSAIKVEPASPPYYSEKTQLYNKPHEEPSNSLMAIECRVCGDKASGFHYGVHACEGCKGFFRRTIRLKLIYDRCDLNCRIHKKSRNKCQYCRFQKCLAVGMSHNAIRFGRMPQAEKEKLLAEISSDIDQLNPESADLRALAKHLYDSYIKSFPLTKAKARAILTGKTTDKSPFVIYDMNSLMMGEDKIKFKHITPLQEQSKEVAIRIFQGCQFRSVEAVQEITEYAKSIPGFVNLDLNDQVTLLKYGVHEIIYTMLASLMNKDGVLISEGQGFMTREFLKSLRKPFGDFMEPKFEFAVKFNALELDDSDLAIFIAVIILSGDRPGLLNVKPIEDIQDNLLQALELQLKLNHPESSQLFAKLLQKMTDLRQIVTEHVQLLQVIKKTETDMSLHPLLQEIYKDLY
Summary of the method: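 Chemicals were tested first in duplicate at 25 uM, then in concentration series if active. Binding to cell-free PPARg protein was measured by fluorescence polarization after 2 h, with loss of signal scored against DMSO.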

[10] = biological target: Estrogen receptor beta (Homo sapiens) (UniProt Q92731); assay: OT_ER_ERbERb_1440: Odyssey Thera (OT) 24-hour HEK293T Protein-Complementation Assay for Estrogen Receptor-beta/-beta Homodimer (AID 2283380);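 further: fluorescence gain from ER beta LBD homodimer complementation read by laser scanning cytometry; scored as signal increase over DMSO baseline for both agonists and antagonists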
Chain of Estrogen receptor beta (Homo sapiens) (Q92731 whole entry, looked up, the tested form may be a part): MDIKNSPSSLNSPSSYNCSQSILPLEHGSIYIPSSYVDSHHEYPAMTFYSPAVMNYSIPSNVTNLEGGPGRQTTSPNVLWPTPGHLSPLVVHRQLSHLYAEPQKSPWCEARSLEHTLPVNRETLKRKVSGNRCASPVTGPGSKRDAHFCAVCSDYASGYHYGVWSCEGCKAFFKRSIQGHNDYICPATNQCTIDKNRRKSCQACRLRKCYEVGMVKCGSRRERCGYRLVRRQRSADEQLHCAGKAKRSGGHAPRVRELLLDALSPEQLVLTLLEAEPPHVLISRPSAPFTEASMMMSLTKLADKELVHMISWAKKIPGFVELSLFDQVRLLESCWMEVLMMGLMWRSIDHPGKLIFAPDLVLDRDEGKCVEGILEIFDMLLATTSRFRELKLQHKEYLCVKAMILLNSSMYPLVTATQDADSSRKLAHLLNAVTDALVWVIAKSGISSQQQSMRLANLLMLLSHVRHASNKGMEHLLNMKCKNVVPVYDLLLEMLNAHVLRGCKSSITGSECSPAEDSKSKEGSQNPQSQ
Summary of the method: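 HEK293T cells stably expressing human ER-beta LBD (aa 310-547) PCA homodimer pair, dosed 24 h; formaldehyde-fixed, Draq5-stained. Readout: increase in nuclear (agonist) or nuclear plus cytoplasmic (antagonist) fluorescence intensity versus DMSO, gain-of-signal fitting.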

In the case of O=C1c2ccccc2C(=O)N1CCc1noc(-c2ccc(CN3CCCCCC3)s2)n1, the outcome [1] was “inactive”, the AC50 [2] was 7.26 µM (active) and the AC50 [3] was 9.05 µM (active). For the same compound, the AC50 [4] was 6.14 µM (active) and the outcome [5] was “inactive”.
For CN(C)C(=O)C1(N2CCCCC2)CCN(CC[C@@]2(c3ccc(Cl)c(Cl)c3)CN(C(=O)c3ccccc3)CCO2)CC1, the AC50 [1] was 36 µM (active), the AC50 [2] was 13.5 µM (active) and the AC50 [6] was 2.76 µM (active). The AC50 [4] was 2.33 µM (active), the AC50 [7] was 0.203 µM (active) and the outcome [8] was “inactive”. For the same compound, the AC50 [5] was 16.8 µM (active).
In the case of O=C(O)c1ccccc1-n1cc(C(=O)O)c(=O)c2cc(Nc3c(F)cc(F)cc3Cl)c(Cl)cc21, the outcome [9] was “inactive”, the outcome [10] was “inactive” and the outcome [5] was “inactive”.
In the case of CN(C[C@@H](CC[N+]12CCC(C3CCCCC3)(CC1)CC2)c1ccc(Cl)c(Cl)c1)C(=O)c1cc(C(F)(F)F)cc(C(F)(F)F)c1, the AC50 [1] was 17.5 µM (active), the AC50 [6] was 1.95 µM (active) and the AC50 [3] was 16.7 µM (active). For the same compound, the AC50 [4] was 1.38 µM (active), the outcome [7] was “inactive” and the outcome [8] was “inactive”. The outcome [10] was “inactive” and the AC50 [5] was 12.4 µM (active).
O=C(O)Cc1cc(I)c(Oc2ccc(O)c(I)c2)c(I)c1 was tested, and the outcome [9] was “inactive” and the outcome [10] was “inactive”.
For O=C(O)Cn1c(=O)n(Cc2ccc(Br)cc2F)c(=O)c2ccc(Cl)cc21, the AC50 [9] was 42.4 µM (active), the outcome [8] was “inactive” and the outcome [10] was “inactive”. For the same compound, the outcome [5] was “inactive”.
CC[C@H](NC(=O)c1cc(F)ccc1NS(=O)(=O)c1cccc2cccnc12)c1ccccc1 was tested, and the outcome [9] was “inactive”, the outcome [10] was “inactive” and the outcome [5] was “inactive”.
With Cc1oc2c(NC(=O)c3c(Cl)cccc3Cl)cccc2c1C(C)(C)O the outcome [9] was “inactive” and the outcome [5] was “inactive”.
For CCCCCCCCCCCC[N+](C)(C)C, the outcome [9] was “inactive”, the AC50 [6] was 10.5 µM (active) and the AC50 [3] was 13.7 µM (active). For the same compound, the AC50 [4] was 7.96 µM (active) and the outcome [10] was “inactive”.
With Clc1cc(Cl)c2c(c1)N=C1CCCCCN1C2 the AC50 [2] was 4.16 µM (active), the AC50 [6] was 4.92 µM (active) and the AC50 [4] was 3.55 µM (active). For the same compound, the outcome [5] was “inactive”.
With CCCCOC(=O)c1ccc(O)cc1 the outcome [9] was “inactive”, the AC50 [4] was 13.9 µM (active) and the outcome [8] was “inactive”. The AC50 [10] was 4.49 µM (active) and 5.81 µM (active) and 6.38 µM (active).
With Oc1ccc2ccccc2c1 the outcome [9] was “inactive”, the AC50 [2] was 7.87 µM (active) and the AC50 [6] was 10.1 µM (active). For the same compound, the AC50 [3] was 8.73 µM (active), the AC50 [4] was 7.32 µM (active) and the AC50 [8] was 1.64 µM (active). The AC50 [10] was 45.7 µM (active).
With CCCCCCCC[Si](OCC)(OCC)OCC the outcome [9] was “inactive” and the outcome [10] was “inactive”.
For CN1C(=O)N(c2ccccc2Br)Cc2cnc(Nc3ccc4c(c3)OCC(CO)O4)nc21 (stereo unspecified), the AC50 [9] was 25 µM (active), the AC50 [4] was 4.72 µM (active) and the outcome [10] was “inactive”. The AC50 [5] was 55.4 µM (active).
CC(C)(O)c1ccc(CNC(=O)c2cccnc2Oc2ccc3nonc3c2)cc1 was tested, and the outcome [9] was “inactive”, the outcome [10] was “inactive” and the outcome [5] was “inactive”.
With Cc1c2ccccc2c(C)c2c1ccc1ccccc12 the outcome [9] was “inactive”, the outcome [10] was “inactive” and the outcome [5] was “inactive”.
In the case of Cc1cc(F)ccc1-c1cc(N2CC[C@@H](O)[C@H]2CO)ncc1N(C)C(=O)C(C)(C)c1cc(C(F)(F)F)cc(C(F)(F)F)c1, the outcome [9] was “inactive”, the AC50 [4] was 5.97 µM (active) and the outcome [8] was “inactive”. The outcome [10] was “inactive” and the outcome [5] was “inactive”.
With CN(C)c1ccc(C(=C2C=CC(=[N+](C)C)C=C2)c2ccc(N(C)C)cc2)cc1 the AC50 [9] was 1.4 µM (active), the AC50 [6] was 4.25 µM (active) and the AC50 [3] was 7.04 µM (active). For the same compound, the AC50 [4] was 4.79 µM (active), the outcome [8] was “inactive” and the outcome [10] was “inactive”. The outcome [5] was “inactive”.
With C[C@]12CC[C@@H]3c4ccc(O)cc4CC[C@H]3[C@@H]1CC[C@H]2O the outcome [9] was “inactive” and the AC50 [6] was 0.252 µM (active).
For COc1ccc2cc(S(=O)(=O)N[C@H](CC(=O)N[C@H](Cc3ccc(CN4[C@H](C)CCC[C@@H]4C)cc3)C(=O)N(C)C(C)C)c3ccc4c(c3)OCO4)ccc2c1, the outcome [1] was “inactive”, the AC50 [6] was 12.1 µM (active) and the outcome [7] was “inactive”. For the same compound, the AC50 [5] was 15.8 µM (active).
For O=c1c(-c2ccc(O)cc2)coc2cc(O)cc(O)c12, the AC50 [9] was 39.4 µM (active) and the outcome [8] was “inactive”.
With CC1(C)NC(=O)N(c2ccc([N+](=O)[O-])c(C(F)(F)F)c2)C1=O the outcome [9] was “inactive” and the outcome [10] was “inactive”.
With O=CCCCC=O the outcome [9] was “inactive” and the outcome [5] was “inactive”.
O=C(Nc1ccc(Cl)cc1)Nc1ccc(Cl)c(Cl)c1 was tested, and the outcome [1] was “inactive”, the outcome [4] was “inactive” and the outcome [7] was “inactive”. The AC50 [8] was 0.336 µM (active), the outcome [10] was “inactive” and the outcome [5] was “inactive”.
With O=C1CCC(C2CCCCC2)CC1 the outcome [9] was “inactive” and the outcome [10] was “inactive”.
COc1cc(C(=O)NC2CCN(C)CC2)ccc1Nc1ncc2c(n1)N(C1CCCC1)CC(F)(F)C(=O)N2C was tested, and the AC50 [2] was 9.31 µM (active), the AC50 [6] was 8.6 µM (active) and the outcome [3] was “inactive”. The AC50 [4] was 23.2 µM (active), the AC50 [7] was 1.49 µM (active) and the AC50 [10] was 1.94 µM (active). For the same compound, the outcome [5] was “inactive”.
CCCCCCCCOC(=O)c1cc(O)c(O)c(O)c1 was tested, and the AC50 [9] was 25 µM (active), the AC50 [6] was 19.9 µM (active) and the AC50 [4] was 5.24 µM (active). The AC50 [7] was 11.3 µM (active), the AC50 [10] was 11.6 µM (active) and the AC50 [5] was 50 µM (active).
